From the supplement of paper PMC9925115
± gives the uncertainty stated by the source.

Experiments:
FLX1 = assay: cell viability z-score within plate (CellTiter-Glo), mean of 3 biological replicates; higher = higher viability relative to plate (less growth inhibition); conditions: 2 µM; time (hr): 120
Procedure: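 FLX1 fibrolamellar carcinoma cells (DNAJB1-PRKACA fusion), 600 cells/well in 384-well plates, treated with a Selleck kinase inhibitor library (L1200) at 2 uM for 5 days (120 hr); viability by CellTiter-Glo. A z-score was computed within each plate and averaged over three biological replicates.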

[1] = system: FLX1 + dox-induced PRKAR1A G325D; assay: difference in log2 fold change of viability vs plate median (dox-induced PRKAR1A G325D minus uninduced); higher = compound less effective when PKA is inhibited; conditions: concentration: not stated (2 or 5 uM); 5 days
Procedure: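 For each plate a log2 fold change vs the plate median was derived, and the values without dox were subtracted from those with dox, averaged over three biological replicates.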

Cc1[nH]c(/C=C2\C(=O)Nc3ccccc32)c(C)c1CCC(=O)O [Orantinib (TSU-68, SU6668)]
cell viability z-score within plate (FLX1): 0.388 ± 0.61
difference in log2 fold change of viability [1]: 0.216

CNC(=O)c1cc(COc2nnc(Nc3ccc(Cl)cc3)c3ccoc23)ccn1 [Telatinib]
cell viability z-score within plate (FLX1): -1.65 ± 1.2
difference in log2 fold change of viability [1]: 0.0582

O=C(Nc1cc(C(F)(F)F)cc(C(F)(F)F)c1)c1cc(Cl)ccc1O
cell viability z-score within plate (FLX1): -0.692 ± 0.5
difference in log2 fold change of viability [1]: -0.138

O=C(c1ccc(Nc2nccc(-c3cc4ccccc4s3)n2)cc1)N1CCC(N2CCCC2)CC1 [IKK-16 (IKK Inhibitor VII)]
cell viability z-score within plate (FLX1): 0.237 ± 0.33
difference in log2 fold change of viability [1]: 0.096

CC(C)(C)c1nc(-c2cccc(NS(=O)(=O)c3c(F)cccc3F)c2F)c(-c2ccnc(N)n2)s1
cell viability z-score within plate (FLX1): 0.0787 ± 0.036
difference in log2 fold change of viability [1]: 0.264

CCN1CCN(Cc2ccc(C(=O)Nc3ccc(C)c(Oc4ccc5c(c4)CC(=O)N5)c3)cc2C(F)(F)F)CC1
cell viability z-score within plate (FLX1): 0.226 ± 0.35
difference in log2 fold change of viability [1]: -0.078

CC(C)(C)c1cc(/C=C(\C#N)C(N)=S)cc(C(C)(C)C)c1O [Tyrphostin AG 879]
cell viability z-score within plate (FLX1): 0.585 ± 0.3
difference in log2 fold change of viability [1]: 0.264
